The structures appear in SMILES notation. Values joined by “and” are separate entries in the source; they are usually repeats but may differ in a detail not shown here. Equal values may be shown once. Records with an inconclusive call do not appear. A number with no mark means an inactive call. Active and inactive are the calls of the source. The call rests on the fitted dose curve; in most records, active means well fitted inhibition curve with a large enough effect; inconclusive means small, poorly fitted or top-dose-only effect; inactive means flat fitted curve, though single readings scatter.

For test [1], the system named is TAB165. As to the kind of experiment: qHTS profiling for inhibitors of Plasmodium falciparum proliferation (AID 504749). Further: potency means the concentration at half of the fitted maximal effect. The note with it: P. falciparum in erythrocytes, SYBR Green DNA, 72 h; series mostly up to 28.7 µM. In a few lines: (§1)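 Parasite proliferation within erythrocytes, 72 h exposure. Endpoint: SYBR Green I fluorescence after overnight lysis at room temperature. Controls: 0.29 uM artemisinin, DMSO.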

Test [2] has as its system CRL-7250. As to the kind of experiment: Cytotoxic Profiling of Annotated Libraries Using Quantitative High-Throughput Screening (AID 1296008). Further: potency means the concentration at half of the fitted maximal effect. On max response: on the % scale 0 is the no-effect control and ±100 the full control effect. The note with it: Five cell lines viability, CellTiter-Glo ATP luminescence, 48-72 h; max response: stronger effect = lower value. In a few lines:
(§2)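 Compounds were pin-transferred onto cells and incubated 48 or 72 hr at 37 degree Celsius, 95% humidity. CellTiter-Glo was added, plates sat 10 min at room temperature, then ATP-coupled luminescence was imaged as the viability read-out.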
Background: Cellular ATP, detected with luciferase, serves as a proxy for viable cell number.

In test [3] the test system is HEK293. The test is described as above. The following applies: Five cell lines viability, CellTiter-Glo ATP luminescence, 48-72 h; max response: stronger effect = lower value. In short, it runs like this: as §2
Test [4] concerns HaCat. The description is as above. The note with it: Five cell lines viability, CellTiter-Glo ATP luminescence, 48-72 h; max response: stronger effect = lower value. In a few lines:
as §2

Test [5] relates to KB-3-1. The test is described as above. The note with it: Five cell lines viability, CellTiter-Glo ATP luminescence, 48-72 h; max response: stronger effect = lower value. In short, it runs like this: as §2
Test [6] has as its system NIH3T3. The test is described as above. The following applies: Five cell lines viability, CellTiter-Glo ATP luminescence, 48-72 h; max response: stronger effect = lower value. In a few lines: as §2
Test [7] deals with HACAT. As to the kind of experiment: qHTS assay to identify novel small-molecules to repurpose for Merkel cell carcinoma treatment (AID 1296009). The following applies: MCC and control cell lines, CellTiter-Glo viability, 72 h. In a few lines: (§3)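 qHTS format: cells treated with library compounds in DMSO across 8 (NPC) or 11 (MIPE) concentrations. Readout after 72 hr at 37 degree celsius was CellTiter-Glo luminescence.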
A general note: In qHTS, concentration-response curves come from the screen itself.

The subject of test [8] is W2. Description: qHTS profiling for inhibitors of Plasmodium falciparum proliferation (AID 504749). Further: potency means the concentration at half of the fitted maximal effect. The following applies: P. falciparum in erythrocytes, SYBR Green DNA, 72 h; series mostly up to 28.7 µM. In a few lines:
as §1

For test [9], the system named is CRL-7250. Description: qHTS assay to identify novel small-molecules to repurpose for Merkel cell carcinoma treatment (AID 1296009). The following applies: MCC and control cell lines, CellTiter-Glo viability, 72 h; at 44.8 µM (top of the series) unless noted. In a few lines:
as §3

Test [10] concerns HEK293T. Described as above. The note with it: MCC and control cell lines, CellTiter-Glo viability, 72 h; at 44.8 µM (top of the series) unless noted. In a few lines:
as §3

[11] abbreviates: at 44.8 µM (top of the series) unless noted.
Further: nearly all actives have a fitted effect of over 60% in size.

With `CN1CCC(O)(c2ccc(F)cc2)C(C(=O)c2ccc(F)cc2)C1` (stereo unspecified), the Potency entry in test [1] is “inactive”. The max response is -1.09% in test [2], 3.5% in test [3], 8.12% in [5] and 2.95% in test [6]. In addition, the result in [4] and in [7] (setting [11]) was inactive.

For `CC(C)(C)NCC(O)c1cc(Cl)c(N)c(C(F)(F)F)c1` (stereo unspecified), the Potency in test [1] was 7.94 µM (active); in test [8], 5.36 µM (active). Also, the compound was classed as inactive in [2], in test [3], in [6], in [9] and in test [10]. Further, the max response in [4] is -13.5%; in test [5], 5.51%.

In the case of `CCN[C@@H](C)Cc1ccccc1`, the max response in test [2] was -24.3%; in test [3], -15.1%; in test [4], -12.1%; in test [5], 4.57%; in test [6], -15.7%.

Consider `NC1=NC(=O)C(c2ccccc2)O1` (stereo unspecified), for which the max response was -3.81% in [2], 2.82% in test [3], 4.09% in test [5] and 3.43% in test [6]. Also, the compound was classed as inactive in test [4] and in [7] (setting [11]).

Consider `CNCC(=O)c1ccc(O)c(O)c1`, for which the max response in test [2] is 0.325%; in test [3], 3.33%; in [5], -7.67%; in test [6], -2.19%. Further, the result in [4] and in test [7] (setting [11]) was inactive.

For `C[C@H](N)C(=O)c1ccccc1`, the max response in [2] is -38.6%; in test [3], -0.637%; in [4], -26.7%; in [5], -7.79% and 0.534%; in [6], -1.01%.

Regarding `CN(C)CCc1c[nH]c2cccc(OP(=O)(O)O)c12`, the max response in test [2] is -37.9%; in test [3], -1.43%; in test [4] it was 4.32%; in test [5] it was -1.8%; in [6], -11.6%.

Turning to `O=C(N/N=C/c1ccc([N+](=O)[O-])o1)c1cc([N+](=O)[O-])cc([N+](=O)[O-])c1O`, the max response in test [2] was -3.2%; in test [3], 1.49%; in test [5], 15.7%; in test [6] it was 1.92%. The compound was called inactive in [4] and in test [7] (setting [11]).

For `CCC1(c2ccc(N)cc2)CCC(=O)NC1=O` (stereo unspecified), the max response in test [2] was 1.43% and -1.25%; in test [3], 4.46%; in test [4], 2.56% and -2.32%; in [5], 5.24% and 0.522%; in test [6] it was 1.87% and -15.6%. Also, the compound was classed as inactive in [3] and in test [10].

As for `COc1ccc2c3c1O[C@H]1[C@H](O)CC[C@H]4[C@@H](C2)N(C)CC[C@@]341`, the outcome in [2], in [4] and in test [6] was inactive. Moreover, the max response was -4.59% in test [3] and -6.57% in [5]. The outcome in test [9] and in [7] (setting [11]) was “inactive [at 92 µM]” each time.

For the compound `CCN(CC)C(=O)[C@@H]1C=C2c3cccc4[nH]cc(c34)C[C@H]2N(C)C1`, the max response in [2] was -10.2%; in [4] it was 1.44%; in test [5] it was 1.43% and -14.9%. The Potency in test [3] was 80 µM (active).

As to `CC(C)N(CCC(C(N)=O)(c1ccccc1)c1ccccn1)C(C)C` (stereo unspecified), the max response in test [2] was -4.51%; in test [4], -27.6%; in test [5], -6.29% and -10.8%; in [6] it was -23.6% and -1.68%. Besides, the compound was called inactive in [2], in test [4], in test [9] and in [7] (setting [11]).

Regarding `c1ccc(CN2CCNCC2)cc1`, the max response is 3.96% in test [2], -21.3% in test [3], -8.52% in test [5] and -5.38% in test [6]. Besides, the call in [4] was inactive. Moreover, the outcome in test [7] (setting [11]) was “inactive [at 155 µM]”.

`C=CCN1C[C@H](C)N([C@H](c2ccc(C(=O)N(CC)CC)cc2)c2cccc(OC)c2)C[C@H]1C`: the Potency in [8] is 15.1 µM (active). The max response is 0.0318% in [2]; -3.98% and -24.1% in test [3]; 2.69% in test [5]; -0.106% and 4.66% in test [6]. Also, the compound was called inactive in test [2], in test [4], in test [5], in test [9], in [7] (at 9.27 µM (top of the series)) and in test [7] (at 44.8 µM (top of the series)).

For `CCN[C@@H](C)Cc1cccc(C(F)(F)F)c1`, the max response is -0.0811% in [2], 3.69% in test [3], -9.47% in test [5] and 2.4% in [6]. Further, the compound was called inactive in [4] and in test [7] (setting [11]).

For `C#C[C@]1(O)CC[C@H]2[C@@H]3CCC4=CC(=O)CC[C@]4(C)[C@H]3CC[C@@]21C`, the max response in test [2] was -4.49%; in test [3] it was 2.42%; in test [4], 2.04%; in test [5] it was -5.39% and -1.95%; in test [6], 4.32%.

As for `O=C1c2ccccc2C(=O)C1C(=O)C(c1ccccc1)c1ccccc1`, the Potency result in test [1] is “inactive”. In addition, the max response in test [2] is 3.94%; in test [5], -7.07%; in test [6], -11%. The result in test [3], in [4], in test [7] (setting [11]) and in [10] was inactive.

In the case of `COc1cc(CCN)cc(OC)c1OC`, the max response was -14.6% in [2]; -9.62% in test [3]; -15.9% in test [4]; 2.38% in test [5]; -22.5% in [6].
